From PubChem BioAssay (NCATS) come the findings set out here.

Inconclusive results are not listed. Where a call stands in place of a potency, no number is given. Activity calls are given as the source filed them. Calls follow the shape of the dose curve; as a rule, active = well fitted curve in the direction sought with a large enough effect; inconclusive = small, poorly fitted or top-dose-only effect, or another doubt; inactive = no such curve, though single readings can be large; an effect the other way counts as inactive or inconclusive.

Sequence of Calcium and integrin-binding protein 1 (Homo sapiens) (Q99828 whole entry, looked up): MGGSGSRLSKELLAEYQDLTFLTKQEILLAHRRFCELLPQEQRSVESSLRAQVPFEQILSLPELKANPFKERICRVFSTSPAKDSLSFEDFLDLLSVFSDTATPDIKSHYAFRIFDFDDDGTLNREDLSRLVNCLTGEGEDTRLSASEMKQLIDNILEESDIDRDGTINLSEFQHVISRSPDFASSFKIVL

One assay addresses Calcium and integrin-binding protein 1 (Homo sapiens) (UniProt Q99828). In words: Primary qHTS for Identification of Calcium Integrin Binding Protein 1 (CIB1) Competitor (AID 1508620).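 Also: GST tagged CIB1 binding a fluorescein labelled alphaIIb integrin peptide tracer; top concentration of the series differs between compounds.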 The note with it: CIB1-GST / FITC-alphaIIb peptide fluorescence polarization; series mostly up to 114 µM. The essentials: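 Fluorescence polarization competition: CIB1-GST (1 uM final) preincubated with compound 15 min at room temperature, then FITC-labeled alphaIIb peptide (100 nM final) added for another 15 min. Polarization read at Ex 480/Em 540.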
For `C[N+]1(C)[C@@H]2CC[C@H]1CC(OC(=O)C(CO)c1ccccc1)C2` (stereo partly drawn), the Potency result is “inactive”.
In the case of `COc1cc(C[C@@H](C)N)c(OC)cc1C`, the Potency entry was “inactive”.
Take `OC(O)C(Cl)(Cl)Cl`: the Potency result was “inactive”.
Same read-out and setting: as for `C1CN2CCC1CC2`, the entry is “inactive”; as for `O=C(CCCCl)c1ccc(F)cc1`, “inactive”; as for `c1ccc2nc(N3CCNCC3)ccc2c1`, “inactive”.
As to `CC(C)[N+](C)(CCC(C(N)=O)(c1ccccc1)c1ccccc1)C(C)C`, the Potency result was “inactive”.
With `CCOC(=O)NC(O)C(Cl)(Cl)Cl` (stereo not drawn), the Potency entry is “inactive”.
On to `CC(C)C(Br)C(=O)NC(N)=O` (stereo not drawn), for which the Potency entry was “inactive”.
For `COc1ccc(OC)c(CC(C)N)c1` (stereo not drawn), the Potency entry is “inactive”.
As for `COc1cc(N)c(Cl)cc1C(=O)NC1CN2CCC1CC2` (stereo not drawn), the Potency result was “inactive”.
Turning to `N#Cc1nn(-c2c(Cl)cc(C(F)(F)F)cc2Cl)c(N)c1S(=O)C(F)(F)F` (stereo not drawn), the Potency entry is “inactive”.
Still for that read-out and setting: as for `CCN(CC)CCOC(=O)C(C)(c1ccccc1)c1ccccc1`, the entry is “inactive”; as for `CCOC(=O)c1cncn1C(C)c1ccccc1` (stereo not drawn), “inactive”.
With `CC[C@H]1C[C@H]2[C@@H]3CCC4=CC(=O)CC[C@@H]4[C@H]3CC[C@]2(C)[C@H]1O`, the Potency entry is “inactive”.
`C#C[C@]1(O)CC[C@H]2[C@@H]3CCC4=CC(=O)CCC4=C3C=C[C@@]21CC`: the Potency entry was “inactive”.
Regarding `CCOC(=O)NC(C)(C)Cc1ccc(Cl)cc1`, the Potency result is “inactive”.
In the case of `COCC(=O)N(c1c(C)cccc1C)C(C)C(=O)OC` (stereo not drawn), the Potency result was “inactive”.
With `ClC1=C(Cl)C2(Cl)C(CBr)CC1(Cl)C2(Cl)Cl` (stereo not drawn), the Potency result was “inactive”.
Turning to `CC(Cc1ccccc1)NCc1ccccc1Cl` (stereo not drawn), the Potency entry is “inactive”.
Consider `CC(Cc1ccc2c(c1)OCO2)NO` (stereo not drawn), for which the Potency entry was “inactive”.
The same measure, in the same setting: as for `Oc1c(Br)cc(Br)cc1Br`, the entry is “inactive”.
Same read-out and setting: as for `NCc1cccnc1`, the entry is “inactive”; as for `CCOC(=O)C(c1c(O)c2ccccc2oc1=O)c1c(O)c2ccccc2oc1=O`, “inactive”; as for `C[C@@H]1O[C@@H](O[C@@H]2C=C3CC[C@@H]4[C@H](CC[C@]5(C)[C@@H](c6ccc(=O)oc6)CC[C@]45O)[C@@]3(C)CC2)[C@H](O)[C@H](O)[C@H]1O`, “inactive”.
Still for that read-out and setting: as for `CCCOC(=O)Cc1ccc(OCC(=O)N(CC)CC)c(OC)c1`, the entry is “inactive”; as for `CCOC(=O)c1ncn2c1CN(C)C(=O)c1c(I)cccc1-2`, “inactive”.
`CN(C)C(=O)Oc1cc(OC(=O)N(C)C)cc(C(O)CNC(C)(C)C)c1` (stereo not drawn): the Potency entry was “inactive”.
The same measure, in the same setting: the result for `CN1C[C@@H](NS(=O)(=O)N(C)C)C[C@@H]2c3cccc4c3c(cn4C)C[C@H]21` reads “inactive”.
On the same count and under the same terms, the result for `Cc1nnc2n1-c1sc(CCC(=O)N3CCOCC3)cc1C(c1ccccc1Cl)=NC2` reads “inactive”; that for `CN1C(=O)CN=C(c2ccccc2)c2cc([N+](=O)[O-])ccc21`, “inactive”; that for `CCS(=O)(=O)C(C)(C)S(=O)(=O)CC`, “inactive”.
Turning to `COc1cc(CC#N)cc(OC)c1OC`, the Potency entry is “inactive”.
Turning to `C[N+](C)(C)CCOC(=O)C(O)(c1ccccc1)c1ccccc1`, the Potency entry is “inactive”.
On the same count and under the same terms, the result for `C[C@]12CC[C@H]3[C@@H](CCC4=CC(=O)CC[C@@H]43)[C@@H]1CC[C@@H]2O` reads “inactive”; that for `CCNc1nc(Cl)nc(NCC)n1`, “inactive”; that for `O=c1[nH]c2cc(Cl)ccc2n1C1CCNCC1`, “inactive”.
On to `C[C@]12CC[C@H]3[C@@H](CC=C4C[C@@H](O)CC[C@@]43C)[C@@H]1CC[C@@H]2O`, for which the Potency result is “inactive”.
As to `CCN1CCCC1CNC(=O)C(O)(c1ccccc1)c1ccccc1` (stereo not drawn), the Potency result was “inactive”.

System in a further assay: not listed separately
Put plainly: Primary qHTS for small molecule stabilizers of the endoplasmic reticulum resident proteome: Secreted ER Calcium Modulated Protein (SERCaMP) assay (AID 1508630). The following applies: SH-SY5Y GLuc-SERCaMP (Gaussia luciferase released on ER calcium loss) secretion, thapsigargin, luminescence; series mostly up to 38.4 µM. The essentials: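 GLuc-SERCaMP-expressing SH-SY5Y cells, pretreated 16 h with compound, are challenged with thapsigargin to empty ER calcium stores; after 4 h, coelenterazine is added directly to the medium and luminescence is imaged.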
(qHTS replaces the single test concentration by a dilution series.)
For `C[N+]1(C)[C@@H]2CC[C@H]1CC(OC(=O)C(CO)c1ccccc1)C2` (stereo partly drawn), the result was inactive.
Still for that read-out and setting: as for `COc1cc(C[C@@H](C)N)c(OC)cc1C`, the entry is “inactive”; as for `OC(O)C(Cl)(Cl)Cl`, “inactive”.
On the same count and under the same terms, as for `C1CN2CCC1CC2`, the entry is “inactive”; as for `O=C(CCCCl)c1ccc(F)cc1`, “inactive”.
With `c1ccc2nc(N3CCNCC3)ccc2c1`, the outcome was inactive.
On the same count and under the same terms, the result for `CC(C)[N+](C)(CCC(C(N)=O)(c1ccccc1)c1ccccc1)C(C)C` reads “inactive”; that for `CCOC(=O)NC(O)C(Cl)(Cl)Cl` (stereo not drawn), “inactive”.
In the case of `CC(C)C(Br)C(=O)NC(N)=O` (stereo not drawn), the result was inactive.
As to `COc1ccc(OC)c(CC(C)N)c1` (stereo not drawn), the outcome was inactive.
For the compound `COc1cc(N)c(Cl)cc1C(=O)NC1CN2CCC1CC2` (stereo not drawn), the outcome was inactive.
Still for that read-out and setting: as for `N#Cc1nn(-c2c(Cl)cc(C(F)(F)F)cc2Cl)c(N)c1S(=O)C(F)(F)F` (stereo not drawn), the entry is “inactive”; as for `CCN(CC)CCOC(=O)C(C)(c1ccccc1)c1ccccc1`, “inactive”.
In the case of `CCOC(=O)c1cncn1C(C)c1ccccc1` (stereo not drawn), the result was inactive.
Take `CC[C@H]1C[C@H]2[C@@H]3CCC4=CC(=O)CC[C@@H]4[C@H]3CC[C@]2(C)[C@H]1O`: the result was inactive.
The same measure, in the same setting: as for `C#C[C@]1(O)CC[C@H]2[C@@H]3CCC4=CC(=O)CCC4=C3C=C[C@@]21CC`, the entry is “inactive”; as for `CCOC(=O)NC(C)(C)Cc1ccc(Cl)cc1`, “inactive”; as for `COCC(=O)N(c1c(C)cccc1C)C(C)C(=O)OC` (stereo not drawn), “inactive”.
For `ClC1=C(Cl)C2(Cl)C(CBr)CC1(Cl)C2(Cl)Cl` (stereo not drawn), the result was inactive.
Same read-out and setting: the result for `CC(Cc1ccccc1)NCc1ccccc1Cl` (stereo not drawn) reads “inactive”.
The same measure, in the same setting: as for `CC(Cc1ccc2c(c1)OCO2)NO` (stereo not drawn), the entry is “inactive”.
`Oc1c(Br)cc(Br)cc1Br`: the result was inactive.
In the case of `NCc1cccnc1`, the result was inactive.
As to `CCOC(=O)C(c1c(O)c2ccccc2oc1=O)c1c(O)c2ccccc2oc1=O`, the outcome was inactive.
`C[C@@H]1O[C@@H](O[C@@H]2C=C3CC[C@@H]4[C@H](CC[C@]5(C)[C@@H](c6ccc(=O)oc6)CC[C@]45O)[C@@]3(C)CC2)[C@H](O)[C@H](O)[C@H]1O`: the outcome was inactive.
As for `CCCOC(=O)Cc1ccc(OCC(=O)N(CC)CC)c(OC)c1`, the outcome was inactive.
Take `CCOC(=O)c1ncn2c1CN(C)C(=O)c1c(I)cccc1-2`: the outcome was inactive.
Turning to `CN(C)C(=O)Oc1cc(OC(=O)N(C)C)cc(C(O)CNC(C)(C)C)c1` (stereo not drawn), the result was inactive.
Take `CN1C[C@@H](NS(=O)(=O)N(C)C)C[C@@H]2c3cccc4c3c(cn4C)C[C@H]21`: the result was inactive.
Still for that read-out and setting: as for `Cc1nnc2n1-c1sc(CCC(=O)N3CCOCC3)cc1C(c1ccccc1Cl)=NC2`, the entry is “inactive”.
`CN1C(=O)CN=C(c2ccccc2)c2cc([N+](=O)[O-])ccc21`: the result was inactive.
`CCS(=O)(=O)C(C)(C)S(=O)(=O)CC`: the result was inactive.
For the compound `COc1cc(CC#N)cc(OC)c1OC`, the outcome was inactive.
For `C[N+](C)(C)CCOC(=O)C(O)(c1ccccc1)c1ccccc1`, the result was inactive.
In the case of `C[C@]12CC[C@H]3[C@@H](CCC4=CC(=O)CC[C@@H]43)[C@@H]1CC[C@@H]2O`, the outcome was inactive.
In the case of `CCNc1nc(Cl)nc(NCC)n1`, the outcome was inactive.
Consider `O=c1[nH]c2cc(Cl)ccc2n1C1CCNCC1`, for which the outcome was inactive.
With `C[C@]12CC[C@H]3[C@@H](CC=C4C[C@@H](O)CC[C@@]43C)[C@@H]1CC[C@@H]2O`, the outcome was inactive.
With `CCN1CCCC1CNC(=O)C(O)(c1ccccc1)c1ccccc1` (stereo not drawn), the outcome was inactive.
